# Yp Topo-I inh = Y. pestis Topo-I inhibition via cleavage products; Y. pestis Topo-I cleavage product accumulation, plate reader; activity, % at 10 µM; hit rate 0.064% among 360,000; in the data active = activity above about 50%, passing the limit was not always enough
# BJeLR lethal = kills HRASV12-expressing BJeLR cells | BJeLR (HRASV12) viability, CellTiter-Glo ATP luminescence, 48 h | inhibition, % (concentration not given with the values) | hit rate 0.17% among 300,000; in the data active = inhibition above about 50%
# PrP UTR inh = suppresses PrP 5' UTR mRNA reporter expression; cell-based PrP 5' UTR mRNA reporter, plate reader; inhibition, % (test concentration not listed); hit rate 0.35% among 340,000; AID 488862; in the data active = inhibition above about 52%; also: 0 = median of the neutral control wells
# CCHF vOTU inh = blocks the CCHF virus ovarian tumor domain protease. CCHFV vOTU protease, Pep-AMC fluorescence. inhibition, % at 11.5 µM. hit rate 0.55% among 370,000. AID 651958; in the data active = inhibition above about 30%; also: 0% = vehicle wells with enzyme and 100% = no enzyme wells
# PrPC TRFRET = cell surface PrPC inhibition, primary TR-FRET screen | P04156 | AID 720596 | hit rate 0.43% among 370,000 | TR-FRET read-out | inhibition, % at 13.8 µM; in the data active = inhibition above about 24%; also: 0% = median of the test wells and 100% = reference compound wells
# PfHsp40 yeast = restores yeast growth despite PfHsp40 toxicity. S. cerevisiae expressing PfHsp40, growth rescue, ATP luminescence. growth rescue, % at 12.5 µM. hit rate 0.68% among 340,000; in the data active = growth rescue above about 28%, passing the limit was not always enough;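 also: yeast W303a lacking pdr1 and pdr3 grown in galactose medium; growth measured after three days at 30 °C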
# PrPC TRFRET cf = cell surface PrPC inhibition, TR-FRET confirmation; shares compounds with PrPC TRFRET; cell surface PrPC level; inhibition, % at 13.8 µM; hit rate 65% among 1,500; AID 743200; in the data active = inhibition above about 25%
# LD9 cytotox = counter-screen for PrPc inhibitors: cytotoxicity in LD9 cells; shares compounds with PrPC TRFRET; luminescence viability; inhibition, % at 13.8 µM; hit rate 29% among 1,500; AID 743201; in the data active = inhibition above about 9.5%
# The depositor's hits bear a star; . = no result given. Sampled rows, rich in hits. Any-hit rate of the full collection: about 2%.
SMILES,Yp Topo-I inh,BJeLR lethal,PrP UTR inh,CCHF vOTU inh,PrPC TRFRET,PfHsp40 yeast,PrPC TRFRET cf,LD9 cytotox
C=CCNc1nc(N)c(C(=O)Nc2cc(C)on2)s1,-7,-3,-84,-6,-7,0,.,.
CC(C)c1oc(=O)cc2c1[C@@H](O)[C@H]1OC(=O)[C@@]3(C)C[C@@H](O)[C@@H](O)[C@@]2(C)C13 (stereo not given in full),-3,13,-69,-15,64*,1,58*,11*
O=C(COC(=O)c1ccc(Sc2ncn[nH]2)c([N+](=O)[O-])c1)Nc1cccc(Cl)c1F,.,.,.,4,-10,.,.,.
Cc1cc(NC(=O)CSc2ncnc3ccccc23)no1,7,-1,-11,-4,36*,0,94*,-3
COc1ccc(/C=C/C(=O)Nc2ccc(-n3nncc3-c3ccc(OC)c(OC)c3)cc2)cc1OC,7,1,2,-14,25*,0,28*,9.9*
O=C(Nc1ccncc1)c1cccc(S(=O)(=O)N2CCc3ccccc32)c1,-1,25,-3,8,25*,0,25*,13*
CN(C)c1cccc(-c2ccnc(N3CCC(C(N)=O)CC3)n2)c1,.,.,.,.,-2,.,.,.
Cc1cc(-c2ccccc2)n2ncnc2n1,4,-4,-17,-1,28*,-1,-3,-7
COc1ccc(NC(=O)CCNC(=O)Cn2cnc3ccccc3c2=O)cc1OC,3,-4,-8,-3,4,1,.,.
CCC(=O)c1ccc(OCc2ccccc2)c(OC)c1,15,-1,-98,11,-5,-1,.,.
COc1cccc(CNC(=O)C2CCC(CNS(=O)(=O)c3cccc4cccnc34)CC2)c1OC (stereo not given),.,.,.,-7,-3,.,.,.
O=C(Nc1ccc(OCc2ccccc2)cc1)c1cccs1,2,-1,-41,-16,25*,0,16,2
CCCCCCCCN1C(=O)[C@@H](CC(=O)N2CCCC2)C[C@@]2(C(=O)OC)C1=C[C@H](C(C)C)O[C@@H]2C1CC1,.,.,.,27,30*,.,36*,-3
Cc1ccc(Cc2nc(-c3ccncc3)no2)cc1,7,4,-26,11,72*,2,5,2
O=C(Nc1ccc(F)cc1)Nc1nc2ncccn2c1-c1ccc(F)cc1,.,.,.,-25,-7,.,.,.
Cc1csc(NC(=O)CSc2sc3c(O)cc(=O)[nH]c3c2C#N)n1,-11,-3,-31,20,26*,2,4,2
COC(=O)c1c(NC(=O)C2CCCCC2C(=O)O)sc2c1CCCCC2 (stereo not given),20,4,-21,26,1,1,.,.
O=S(=O)(N[C@@H]1C[C@H]2CC[C@@H]1C2)c1cccs1,6,-7,-10,9,-4,2,.,.
CCOc1ccc(C(=O)N/N=C/c2cccc3cccnc23)cc1,-1,7,4,11,25*,0,24,4
FC(F)(F)c1cccc(N2CCNCC2)c1,.,7,.,.,.,.,.,.
COC(=O)[C@]12C[C@H](CC(=O)N3CCN(C(=O)c4ccco4)CC3)C(=O)N(CCC3=CCCCC3)C1=C[C@H](C(C)C)O[C@@H]2C1CC1,.,.,.,9,0,.,.,.
CCC1(CC)Cc2ccccc2-c2[nH]c(=S)[nH]c(=O)c21,-4,-2,-17,-10,79*,0,100*,-2
Cc1cc(C)cc(NC(=O)c2cccn2-c2ncc(C(F)(F)F)cc2Cl)c1,-11,17,-27,6,32*,4,17,2
COc1ccc(C(C(=O)N(C)C2CCCC2)N(Cc2ccc(F)cc2)C(=O)c2ccc3ccccc3c2)cc1OC (stereo not given),.,.,.,9,1,.,.,.
O=C1[C@H]2[C@@H](c3ccccc3)N[C@]3(CCCN(Cc4ccc(Cl)cc4)C3=O)[C@H]2C(=O)N1Cc1ccccc1,9,.,.,7,27*,.,3,-10
SMILES,Yp Topo-I inh,BJeLR lethal,PrP UTR inh,CCHF vOTU inh,PrPC TRFRET,PfHsp40 yeast,PrPC TRFRET cf,LD9 cytotox
CCS(=O)(=O)c1ncc(Cl)c(C(=O)Nc2ccc(S(=O)(=O)N(C)c3ccccc3)cc2)n1,15,35,-6,8,89*,3,102*,97*
Brc1cc2[nH]cnc2c2ccccc12,-4,14,-12,14,61*,1,79*,-8
N#CC(C#N)=C1NC(N)=C(C#N)C(c2ccccc2)=C1C#N,2,-4,-20,12,74*,2,103*,-10
COc1ccccc1C(=O)N1CCC2CCN(C(=O)OC(C)(C)C)C2C1 (stereo not given),.,.,.,19,9,.,.,.
CC(Sc1cnc2ccccc2n1)C(=O)O (stereo not given),1,3,-7,3,39*,-2,47*,0
O=C(O)c1cccc(-c2ccc(/C=N/NC(=O)c3cccnc3)o2)c1,3,14,-2,-10,-7,-1,.,.
Clc1cccc(CNc2ccn3nc(-c4ccc(OCc5ccccc5)cc4)cc3n2)c1,-5,.,.,-19,37*,.,32*,-7
NC(=S)N/N=C1\CC(n2nnnc2-c2ccccc2)C2COC1O2 (stereo not given),-4,7,-24,1,2,2,.,.
CN(C)c1nc(-c2ccccn2)nnc1-c1ccccc1,1,82*,-9,9,27*,393*,36*,-1
O=C1CCCN1CCCNCCCn1cnc2c(OCc3ccccc3)ncnc21,-6,.,-28,-6,-6,1,.,.
O=C(O)CCCCCCC1C(=O)NC(=O)N1CCC(O)C1CCCCC1 (stereo not given),-5,7,-14,-4,27*,0,19,-8
COc1ccc(Br)cc1Cn1nnc(C(=O)Nc2ccc3c(c2)OCCO3)c1N,11,-2,-30,-5,25*,5,18,0
CCOC(=O)[C@]12CCCC=C1N(CCCOC)C(=O)[C@@H]2CC(=O)NCc1cccc2ccccc12,.,.,.,7,9,.,.,.
CCCCC(=O)NC(c1ccccc1OC)c1ccc2cccnc2c1O (stereo not given),13,37,33,13,40*,-2,31*,27*
CC1(C)OC(=O)C2=C(CC(CCc3ccccc3)OC2c2ccc(F)cc2)O1 (stereo not given),.,.,.,12,7,.,.,.
COc1ccc(CNC(=O)CN2C(=O)C3CCCN3c3ncc(Cl)cc32)cc1 (stereo not given),0,-5,-41,-1,26*,1,-10,-4
CCOC(=O)[C@]12CCCCC/C=C\1N(CCc1ccc(Cl)cc1)C(=O)[C@H]2CC(=O)NCc1cccs1,.,.,.,8,-1,.,.,.
CC(C)(C)OC(=O)NCc1cc(F)ccc1/C=C/S(=O)(=O)NCc1ccc(F)cc1,.,.,.,20,0,.,.,.
CCOC(=O)NC(=O)CSc1cc(C)c2cc(C)cc(C)c2n1,4,-9,-25,13,42*,-1,58*,-2

# Screening data deposited in PubChem BioAssay by several laboratories.
